Data reported in PubChem BioAssay (NCATS).
Records with an inconclusive call do not appear. Calls of active or inactive are those of the source. The call rests on the fitted dose curve; in most records, active means well fitted curve in the direction sought with a large enough effect; inconclusive means small, poorly fitted or top-dose-only effect, or another doubt; inactive means no such curve, though single readings can be large; an effect the other way counts as inactive or inconclusive.

Experiments:
[1] = Viability qHTS for spleen associated tyrosine kinase inhibitor (SYKi) naive MV4-11 cells (AID 1963823); further: nearly all actives have a fitted effect of over 40% in size; further: potency means the concentration at half of the fitted maximal effect
How it was run: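 Cells: MV4-11, SYK inhibitor naive, 500 per well. Treatment: library compounds, 72 hr, 37 C, 5% CO2. Read-out: CellTiter-Glo luminescence after 10 min RT.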

[2] = Viability qHTS for spleen associated tyrosine kinase inhibitor (SYKi) drug resistant MV4-11 cells (AID 1963824); further: nearly all actives have a fitted effect of over 35% in size; further: potency means the concentration at half of the fitted maximal effect
How it was run: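 SYK inhibitor-resistant MV4-11 AML cells, 500 per well, added to predispensed compounds and incubated 72 hr at 37 C, 5% CO2. Viability measured by CellTiter-Glo luminescence after 10 min at room temperature.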

[3] = Quantitative highthroughput screen to assess conditional lethalithy of NOMO1 cells grown in RPMI1640 with untreated serum (RPMI+s) (AID 1963876); further: nearly all actives have a fitted effect of over 35% in size
How it was run: (§1)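 Each medium arm—HPLM with 10% dialyzed FBS, or RPMI1640 with 5 mM glucose and 10% untreated or dialyzed FBS—was screened against an 11-point, 3-fold compound titration for 48 h at 37 °C, with CellTiter-Glo luminescence as endpoint.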

[4] = Quantitative highthroughput screen to assess conditional lethalithy of NOMO1 cells grown in RPMI1640 with dialyzed fetal bovine serum (RPMI+ds) (AID 1963877); further: series mostly up to about 46 µM; nearly all actives have a fitted effect of over 30% in size
How it was run: as §1

[5] = Quantitative highthroughput screen to assess conditional lethalithy of NOMO1 cells grown in Human Plasma-Like Medium with dialyzed fetal bovine serum (HPLM+ds) (AID 1963878); further: nearly all actives have a fitted effect of over 35% in size
How it was run: as §1

[6] = Quantitative highthroughput screen to assess conditional lethalithy of P12 Ichikawa cells grown in Human Plasma-Like Medium with dialyzed fetal bovine serum (HPLM+ds) (AID 1963879); conditions: Potency: viability; further: series mostly up to about 46 µM; nearly all actives have a fitted effect of over 35% in size
How it was run: as §1

[7] = Quantitative highthroughput screen to assess conditional lethalithy of P12 Ichikawa cells grown in RPMI1640 with dialyzed fetal bovine serum (RPMI+ds) (AID 1963880); conditions: Potency: P12-Ichikawa viability; further: nearly all actives have a fitted effect of over 35% in size
How it was run: as §1

[8] = Quantitative highthroughput screen to assess conditional lethalithy of P12 Ichikawa cells grown in RPMI1640 with untreated serum (RPMI+s) (AID 1963881); conditions: Potency: viability
How it was run: as §1

[9] = Quantitative highthroughput screen to assess conditional lethalithy of SEM cells grown in Human Plasma-Like Medium with dialyzed fetal bovine serum (HPLM+ds) (AID 1963882)
How it was run: as §1

[10] = Quantitative highthroughput screen to assess conditional lethalithy of SEM cells grown in RPMI1640 with unreated serum (RPMI+s) (AID 1963883); further: nearly all actives have a fitted effect of over 35% in size
How it was run: as §1

[11] = Quantitative highthroughput screen to assess conditional lethalithy of SEM cells grown in RPMI1640 with dialyzed fetal bovine serum (RPMI+ds) (AID 1963884)
How it was run: as §1

Measured: Potency

COc1ccccc1OCCNCC(O)COc1cccc2[nH]c3ccccc3c12 (stereo not given)
active: [1] 13.3 µM | [2] 11.9 µM
inactive: all other assays above

COc1cccc([C@@H](C)NCCCc2ccccc2Cl)c1
active: [1] 14.8 µM | [2] 14.8 µM
inactive: all other assays above

COc1cc(OC)cc(-c2ccc3c(-c4ccc(F)cc4)[nH]nc3n2)c1
inactive: [1] | [2]

CCC(C)n1cc(C)c2c(C(=O)NCc3c(C)cc(C)[nH]c3=O)cc(-c3ccc(N4CCNCC4)nc3)cc21 (stereo not given)
active: [1] 13 µM | [2] 18.4 µM

COC(=O)C1=CO[C@@H](O[C@@H]2O[C@H](CO)[C@@H](O)[C@H](O)[C@H]2O)[C@@H]2[C@@H](C(=O)O)CC[C@H]12
inactive: [1] | [2]

C=C1CC[C@@H]2[C@](C)(CO)[C@H](O)CC[C@@]2(C)[C@@H]1CC(O)C1=CCOC1=O (stereo not given in full)
active: [1] 9.04 µM | [2] 4.53 µM

CC(O)C1C(=O)N2C(C(=O)O)=C(SC3CNC(C(=O)N(C)C)C3)C(C)C12 (stereo not given)
inactive: all assays above

CC(O)/C=C/C1(O)C(C)C(O)C(O[C@@H]2O[C@H](CO)[C@@H](O)[C@H](O)[C@H]2O)CC1(C)C (stereo not given in full)
inactive: [1] | [2]

Nc1ncnc2c1ncn2[C@H]1CCCO1
inactive: [1] | [2]
